This is an account of results in PMC5540273 (PLoS ONE, 2017).

Settings in all cases: concentration: 1 μM, replicates: in singlicate; n = 1
In assay [1] the test system is SgK110.
Assay [2] concerns T1, TAK1.
T1 construct: gene MAP3K7

Assay [3] has as its system TAOK1.
Assay [4] has as its system TAOK2.
The subject of assay [5] is TAOK3.
Assay [6] has as its system TBK1.
Assay [7] relates to TEC.
Assay [8] has as its system TESK1.
In assay [9] the test system is TGFBR1.
For assay [10], the system named is TGFBR2.
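Also: KINOMEscan kinase panel screen.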

In the case of `Cn1ccc2ncnc(Nc3ccc(Oc4cccc(Cl)c4)c(Cl)c3)c21`, the “%Inh” value in assay [1] is reported as 11%; in [2] it was 25%; in assay [3], 0%; in assay [4] it was 0%; in assay [5] it was 0%; in assay [6], 28%. For the same compound, the “%Inh” value in [7] was determined as 96.7%; in assay [8] it was 13%; in assay [9] it was 4%; in assay [10], 0%.
`Cn1ccc2ncnc(Oc3ccc(NC(=O)Nc4cccnc4)c(Cl)c3)c21`: the “%Inh” value is on record as 49% in assay [1]; 12% in assay [2]; 0% in assay [3]; 0% in [4]; 0% in assay [5]; 5% in [6]. Further, the “%Inh” value in assay [7] is listed as 6%; in assay [8], 0%; in assay [9], 0%; in assay [10], 0%.
For the compound `Cc1cc(N2CCC(NS(=O)(=O)c3ccc(F)cc3)CC2)nc(Nc2cccc(C#N)c2)n1.O=C(O)C(F)(F)F` [GSK1653537], the “%Inh” value in assay [1] is recorded as 6%; in [2], 0%; in assay [3], 0%; in assay [4] it was 0%; in assay [5] it was 0%; in [6], 1%. Also, the “%Inh” value in assay [7] is 0%; in assay [8], 9%; in [9], 0%; in assay [10], 11%.
`CCn1c(-c2ccncc2)nc2cnccc21` [SB-735216]: the “%Inh” value in [1] was 0%; in assay [2] it was 20%; in assay [3], 15%; in assay [4], 13%; in assay [5] it was 18%; in assay [6] it was 17%. The “%Inh” value is 7% in assay [7], 24% in assay [8], 0% in assay [9] and 0% in assay [10].
